These results are taken from PubChem BioAssay (NCI).

Test in all cases: NCI-60 one-dose screen, 48 h (100 = growth as untreated, 0 = no growth, -100 = all killed)
What all share (details): 10 µM unless noted

Assay [1] concerns HCT-15 colon.
Assay [2] concerns HT29 colon.
The test system of assay [3] is SNB-19 CNS.
Assay [4] deals with U251 CNS.
Assay [5] deals with PC-3 prostate.
For assay [6], the system named is SK-MEL-5 melanoma.
Assay [7] concerns UACC-62 melanoma.
The test system of assay [8] is LOX IMVI melanoma.
Assay [9] deals with SK-MEL-28 melanoma.

SMILES strings stand for the structures. About 83,000 compounds went through this panel and 20% of them were active in at least one assay; those are over-represented in the sample as a whole.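 Cells were grown in 96-well plates and exposed to the test compound at a single concentration for 48 hours; results are reported as percent growth, with values below 10 considered active.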 Unmarked numbers belong to inactive results. Active and inactive are the calls of the source.

With `O=[N+]([O-])c1ccc(Sc2ncccn2)c([N+](=O)[O-])c1`, the growth in [1] is 38.9%; in assay [2] it was 62.2%; in assay [3] it was 99.3%; in [4], 78.6%; in assay [5], 32.9%; in [6] it was 76.7%. Besides, the figures for the growth in [7], in [8] and in assay [9] were 60.7%, 68.1% and 71.9%, respectively.
In the case of `Clc1cc2c(nn1)Nc1ccccc1S2`, the growth in assay [1] is 101%; in assay [2] it was 102%; in assay [3] it was 88.5%; in [4], 97.3%; in assay [5] it was 92.4%; in assay [6], 95%. Moreover, the growth in assay [7] was 95.2%; in assay [8], 98.6%; in [9], 109%.
`COc1ccc(C2C=C(c3ccc(OC)c(OC)c3)N=C3SC=C(C)N32)c(Br)c1` (configuration not stated): the growth was 92.8% in [1]; 107% in [2]; 110% in assay [3]; 96.3% in assay [4]; 103% in assay [5]; 100% in assay [6]. In addition, the growth in [7] was 106%; in assay [8], 109%; in assay [9], 110%.
Turning to `CC(=O)Oc1cccc(S(=O)(=O)n2cc(C(=O)C(=O)Nc3ccncc3)c3ccccc32)c1`, the growth was 80.1% in [1]; 86.1% in assay [2]; 92.9% in assay [3]; 93.1% in assay [4]; 81.4% in assay [5]; 73.5% in [6]. Also, the growth in [7] is 70.8%; in assay [8], 86.6%; in assay [9] it was 104%.
For `CN1CCN(CCCOc2ccc3nc(Nc4ccc(Cl)c(C(F)(F)F)c4)ccc3c2)CC1`, the growth in assay [1] is 2.44% (active); in assay [2], -37.5% (active); in assay [3], 66%; in assay [4], 23.3%; in assay [5], 40.6%; in assay [6], 76.9%. The growth in [8] was -83.7% (active).
Turning to `CCn1c2ccccc2c2cc(NC(=O)Nc3ccc([N+](=O)[O-])cc3C)ccc21`, the growth in [1] is 25.5%; in assay [2], 17.9%; in assay [3], 66.6%; in [4], 31.5%; in assay [5], 19.2%; in assay [6], 48.1%. Moreover, the growth in [7] is 38.9%; in [8] it was 39.2%; in assay [9] it was 67.2%.
Take `CCC1=CCC[C@@]2(C)CCC[C@@]3(C)CCCC(C)(C)[C@]1([O-])[O+]32`: the growth in assay [1] was 108%; in [2], 102%; in assay [3], 102%; in [4], 103%; in [5], 96.5%; in assay [6], 101%. Also, the figures for the growth in assay [7] and in assay [9] were 103% and 96.8%, respectively.
On to `COc1ccc(-c2ccc(-c3ccc(-c4ccc(C(=N)N)cc4)s3)s2)cc1OC`, for which the growth in assay [1] was -68.8% (active); in [2], -60.2% (active); in assay [3], 87.7%; in assay [4] it was 46.4%; in assay [5], 70.6%; in [6] it was 93.8%. The growth in assay [7] was 94.1%; in assay [9], 93%.
`Fc1ccc(CNCCNc2ncnc3c2cnn3-c2ccccc2)cc1`: the growth in assay [1] was 92.4%; in assay [2], 93.1%; in assay [3], 94.1%; in assay [4], 84%; in assay [5], 86.6%; in assay [6], 87.4%. Also, the growth in assay [8] is 89.4%; in assay [9], 110%.
In the case of `NC(N)=N/N=C/c1ccc(-c2ccc(-c3cc(Cl)cc(Cl)c3)s2)cc1`, the growth is -74.5% (active) in [1]; -74.9% (active) in assay [2]; 40% in assay [3]; -84.1% (active) in assay [4]; -38.5% (active) in [5]; 86.9% in assay [6]. The figures for the growth in [7] and in [9] were 48.2% and 96.5%, respectively.
As for `Cc1[nH]c2ccc(F)cc2c1CCNC(=O)C1CCN(C(=O)c2ccccc2)CC1`, the growth is 94.4% [25 µM] in assay [1]; 95.2% [25 µM] in [2]; 86.3% [25 µM] in assay [3]; 90.7% [25 µM] in [4]; 71% [25 µM] in [5]; 76% [25 µM] in assay [6]. In addition, the results for the growth in [7] and in assay [9] were 82.5% [25 µM] and 96.4% [25 µM], respectively.
For `CC(C)(C)n1cc(-c2ccnc(NCCCNS(=O)(=O)c3ccc(Cl)cc3)c2)c(-c2cccc(O)c2)n1`, the growth in [1] was -65.3% (active); in assay [2], -49.3% (active); in assay [3], 24.6%; in assay [4], -43.7% (active); in assay [5], -0.444% (active); in assay [6], -87.8% (active). The results for the growth in [8] and in assay [9] were -88.4% (active) and -67.1% (active), respectively.
In the case of `O=C(NCc1cn(Cc2cccc(Oc3ccccc3)c2)nn1)c1cccnc1Nc1ccc(F)cc1`, the growth in [1] is 31.3%; in assay [2], 38.3%; in [3], 72.9%; in [4], 55.3%; in [5] it was 89.3%; in assay [6], 40.8%. The results for the growth in [7], in assay [8] and in assay [9] were 43%, 54.4% and 72.4%, respectively.
For `C=C1C(=O)O[C@H]2[C@H]1CC/C(Cn1cc(-c3cccc(Cl)c3)nn1)=C\CC[C@@]1(C)O[C@@H]21`, the growth was -72.3% (active) in [1]; -56.3% (active) in assay [2]; 37.9% in [3]; -71.1% (active) in assay [4]; -59.1% (active) in assay [5]; -52.6% (active) in assay [6]. The growth in assay [8] is -91.1% (active).
Turning to `CC(C)(C)c1[nH]nc2c1C(c1cc3ccccc3[nH]c1=O)Nc1cc(C(=O)Nc3ccc(Cl)cc3)ccc1N2` (configuration not stated), the growth in assay [1] is 98.8%; in assay [2] it was 91.3%; in [3] it was 90.5%; in assay [4] it was 60.5%; in assay [5] it was 61.4%; in [6], 70.2%. The growth in [7] is 73.1%; in assay [9], 81.7%.
As for `O=C1NC(=C(Cl)Cl)/C(=N/S(=O)(=O)N2CCC(C3(C(F)(F)F)N=N3)CC2)N1`, the growth was -60.6% (active) in assay [1]; -10.2% (active) in assay [2]; 86.7% in [3]; 45.2% in [4]; 89.6% in [5]; 92% in assay [6]. Also, the growth in assay [7] is 91.7%; in [9] it was 99.1%.
As to `N=C(N)c1ccc(-c2ccc(-c3ccc4ccccc4c3)s2)cc1`, the growth was 3.41% (active) in [1]; -42% (active) in assay [2]; 97.1% in assay [3]; 27% in [4]; 91.6% in assay [5]; 93.9% in assay [6]. In addition, the growth in assay [7] is 96.9%; in assay [9], 100%.
In the case of `Cn1ccc(Nc2nccc(Oc3ccc(C(=O)Nc4cccc(F)c4)c(Cl)c3)n2)c1`, the growth is 91.9% in [1]; 100% in assay [2]; 77.6% in assay [3]; 96.2% in assay [4]; 63.6% in [5]; 39.5% in [6]. Also, the figures for the growth in [7], in [8] and in assay [9] were 66.8%, 91.9% and 96.6%, respectively.
With `COc1ccc(-c2ccc(-c3ccc(C(=N)N)cn3)s2)cc1OC`, the growth in assay [1] was 99.8%; in assay [2], 65.5%; in assay [3], 94.7%; in assay [4], 88.3%; in assay [5], 93.5%; in assay [6] it was 88.7%. In addition, the growth in assay [7] was 98.1%; in [9], 98%.
Take `N=C(N)c1ccc(-c2ccc(-c3cncc4ccccc34)s2)cc1F`: the growth was -80.6% (active) in [1]; -91.7% (active) in assay [2]; -76.1% (active) in [3]; -92.3% (active) in [4]; -93.6% (active) in assay [5]; -99.1% (active) in [6]. Moreover, the figures for the growth in [7] and in assay [9] were -91.3% (active) and 85.7%, respectively.
For the compound `Cc1ccc(-c2nc(C(Cl)Cl)n3nc(-c4ccccc4)cc3n2)cc1`, the growth in [1] is -26.8% (active); in assay [2], -43.6% (active); in [3], 27.4%; in assay [4] it was -42.1% (active); in [5], -13% (active); in assay [6], 78.5%. Moreover, the growth in [7] is -8.44% (active); in assay [9] it was 85.9%.
Regarding `O=C1/C(=C/c2ccccc2)CN(C(=O)CCN2CCC(=NO)CC2)C/C1=C\c1ccccc1`, the growth in assay [1] is -42.7% (active); in [2], -81% (active); in assay [3], -18.6% (active); in assay [4], -52.7% (active); in assay [5], -7.51% (active); in assay [6] it was -59.2% (active). For the same compound, the growth was -90.7% (active) in [8] and -27.4% (active) in assay [9].
For the compound `CCOC(=O)c1ccc2c(c1)nc(-c1ccc(OCc3ccccc3)c(OC)c1)n2-c1cc(C(C)(C)C)[nH]n1`, the growth in assay [1] is 59.4%; in assay [2], 71.7%; in assay [3], 105%; in assay [4] it was 91.9%; in [5], 55.5%; in assay [6], 65.3%. The growth in [7] was 84.3%; in assay [9] it was 107%.
For `c1ccc(-c2nc(N3CCNCC3)c3nc(-c4ccccc4)oc3n2)cc1`, the growth in assay [1] is -81.3% (active); in assay [2], -86.6% (active); in [3] it was 5.98% (active); in assay [4], -93.5% (active); in [5] it was -62.3% (active); in assay [6], 36.2%. The values for the growth in assay [7] and in [9] were -92.8% (active) and 101%, respectively.
`N=C(N)c1ccc(-c2ccc(-c3ccc(-c4cccs4)s3)s2)cc1`: the growth in assay [1] is 101%; in assay [2], 95%; in assay [3], 97.5%; in [4], 91.2%; in assay [5], 89%; in [6] it was 91.4%. Also, the growth in assay [7] was 93.3%; in [9], 102%.
In the case of `O=C(NS(=O)(=O)c1ccccc1)n1cc(-c2ccncc2)c(-c2ccc(Cl)c(O)c2)n1`, the growth in assay [1] was 103%; in [2] it was 100%; in assay [3], 111%; in assay [4], 110%; in assay [5], 93.4%; in assay [6] it was 100%. The growth in assay [8] was 79.9%; in assay [9], 63%.
Regarding `COc1ccc2cc(-c3ccc(-c4ccc(C(=N)N)cc4)s3)ccc2c1`, the growth in assay [1] is 62%; in assay [2], 19.8%; in assay [3], 95.9%; in assay [4] it was 101%; in [5] it was 88.6%; in assay [6] it was 94.8%. Besides, the growth in assay [7] was 99.3%; in assay [9], 107%.
Turning to `NC1=NC(SCc2ccccc2CCl)c2ncn(Cc3ccccc3CCl)c2N1` (configuration not stated), the growth in assay [1] is 76.5%; in [2], 14.4%; in [3], 74.7%; in assay [4] it was 36.8%; in assay [5] it was 78.6%; in assay [6], 48.4%. Further, the growth in assay [8] was -80.2% (active); in [9] it was 65.2%.
Take `COc1ccc(-c2ccc(-c3ccc(C(=N)N)s3)s2)cc1Cl`: the growth was -76% (active) in [1]; -84% (active) in assay [2]; 35.2% in assay [3]; -86.2% (active) in assay [4]; -92% (active) in assay [5]; 67.5% in assay [6]. In addition, the growth in [7] was -92.1% (active); in [9], 90.1%.
Take `COc1c2occc2c(OC)c2c(=O)c(-c3cc(-c4ccc(F)cc4)c(C#N)c(N)n3)c(C)oc12`: the growth in assay [1] was 31.4%; in assay [2], 14.2%; in [3], 51.2%; in [4], 30.6%; in assay [5], 22.8%; in assay [6], 37.1%. Besides, the growth in [8] was 6.13% (active).
For `Clc1cc(Cl)c2nc(-c3ccc(-c4ccc(/C=N/NC5=NCCN5)cc4)s3)cn2c1`, the growth in assay [1] was 38%; in assay [2] it was 35%; in assay [3], 100%; in assay [4] it was 87.2%; in assay [5], 76.5%; in assay [6], 88%. In addition, the growth in [7] is 98.8%; in [9] it was 99.7%.
